Laboratory results taken from paper PMC9838217, “Structure of SALL4 zinc finger domain reveals link between AT-rich DNA binding and Okihiro syndrome”.
Positions count from the first letter of the chain named.

Key:
Experiment in all cases: HT-SELEX; high values mean tight binding
Settings in all cases: protein: recombinant; vector His6-GST; dsDNA, one strand shown
[1] = biological target: T1, SALL4 ZFC4 WT (HT-SELEX) (Mus musculus, UniProt Q8BX22 870-940)
T1 sequence: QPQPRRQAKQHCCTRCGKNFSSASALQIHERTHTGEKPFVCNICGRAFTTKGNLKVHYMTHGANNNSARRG
How it was run: (§1)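 In triplicate selections of up to 6 cycles, purified recombinant mouse SALL4 zinc finger cluster 4 (residues 870–940, 1 µg) was incubated 10 min at room temperature with library DNA (1.5 µg, then 200 ng) in 100 µl of 10 mM Tris–HCl pH 7.5, 50 mM NaCl, poly(dI-dC) and DTT, and complexes were captured on Ni2+ beads, washed and PCR-amplified. Sequencing was done on MiSeq with scanning for 6-mers. The binding signal is each canonical k-mer's read fraction, reported as fold change against the initial random library.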

[2] = biological target: T2, SALL4 ZFC4 R900W (HT-SELEX) (Mus musculus, UniProt Q8BX22 870-940, R900W)
T2 sequence: T1 sequence with R31W
How it was run: as §1

[3] = biological target: T3, SALL4 ZFC4 G921D (HT-SELEX) (Mus musculus, UniProt Q8BX22 870-940, G921D)
T3 sequence: T1 sequence with G52D
How it was run: as §1

Row | Sequence | binding signal [1] [fold-change vs cycle 0] | binding signal [2] [fold-change vs cycle 0] | binding signal [3] [fold-change vs cycle 0]
1 | AGTATC | 1.37 ± 0.0932 | 1.48 ± 0.12 | 1.44 ± 0.125
2 | ACTTCC | 0.854 ± 0.0494 | 1.02 ± 0.0553 | 1.03 ± 0.0487
3 | ACTACC | 0.799 ± 0.0371 | 0.948 ± 0.0381 | 0.968 ± 0.0334
4 | AGGGAT | 0.9983 ± 0.00779 | 1.11 ± 0.0341 | 1.07 ± 0.0457
5 | AAGTCC | 0.762 ± 0.0144 | 0.863 ± 0.0347 | 0.936 ± 0.0256
6 | CAAGAA | 1.26 ± 0.0324 | 1.43 ± 0.0703 | 1.35 ± 0.104
7 | CCAAGA | 0.78 ± 0.0182 | 0.888 ± 0.03 | 0.931 ± 0.0131
8 | CATCCC | 0.525 ± 0.0193 | 0.59 ± 0.0178 | 0.652 ± 0.049
9 | CAAAAC | 0.936 ± 0.0391 | 1.06 ± 0.0573 | 1.08 ± 0.0366
10 | CTTCTC | 0.952 ± 0.0502 | 1.11 ± 0.0917 | 1.07 ± 0.0618
11 | ATCTAG | 1.35 ± 0.0842 | 1.48 ± 0.0373 | 1.41 ± 0.108
12 | GATATA | 2.54 ± 0.207 | 1.98 ± 0.124 | 1.77 ± 0.173
13 | CCTTCC | 0.487 ± 0.0167 | 0.593 ± 0.0214 | 0.661 ± 0.0352
14 | AATTTA | 2.91 ± 0.251 | 2.35 ± 0.145 | 2.04 ± 0.225
